# According to PubChem BioAssay:
# Assays:
# [1] = system: Human papillomavirus type 1a protein E7 (residues 44-93); experiment: HPV1a E7 fragment binders on microarrays, primary screen, biochemical, small-molecule microarray, residues 44-93, 635 nm fluorescence (AID 1108); conditions: small-molecule microarray binding, fluorescence 635 nm; higher = more signal;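 further: E7 fragment applied at 1 µg/mL in TBST for 1 h at 4 C; score combines spot fluorescence with its signal to noise ratio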
# [2] = modulators of HCV replicon luciferase signal, primary screen, HCV replication inhibitor project, Huh7 cells, luciferase reporter (AID 1109); conditions: 48 h, higher = more signal;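 further: huh7 hepatoma cells harbouring a luciferase neomycin HCV replicon reporter; luciferase luminescence as measure of HCV replicon replication; test concentration not given here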
# [3] = biological target: Left-right determination factor 2 (Homo sapiens) (UniProt O00292); experiment: LEFTY2 binders on small-molecule microarrays, primary screen, biochemical, small-molecule microarray, 635 nm fluorescence scan (AID 1110); conditions: LEFTY2 binding, higher = more signal
# Chain of Left-right determination factor 2 (Homo sapiens) (O00292 whole entry, looked up): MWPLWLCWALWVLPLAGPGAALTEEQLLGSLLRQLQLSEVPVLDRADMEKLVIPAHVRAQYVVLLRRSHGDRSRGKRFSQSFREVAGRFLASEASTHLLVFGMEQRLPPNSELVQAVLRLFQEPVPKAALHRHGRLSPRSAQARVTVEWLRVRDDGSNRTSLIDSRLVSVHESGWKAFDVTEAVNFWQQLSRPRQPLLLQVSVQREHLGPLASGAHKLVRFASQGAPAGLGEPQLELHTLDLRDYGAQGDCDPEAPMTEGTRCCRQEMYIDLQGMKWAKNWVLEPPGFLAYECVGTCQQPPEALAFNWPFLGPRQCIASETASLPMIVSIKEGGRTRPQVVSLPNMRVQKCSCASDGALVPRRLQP
# [4] = biological target: Calmodulin-1 (Homo sapiens) (UniProt P0DP23); experiment: CALM1 binders on microarrays, EGTA buffer, profiling panel, biochemical, small-molecule microarray, Cy5-labelled CALM1 (AID 1111); conditions: Cy5-CALM1 binding fluorescence, higher = more signal;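 further: labelled calmodulin applied in Tris saline Tween buffer holding calcium plus EGTA and DTT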
# [5] = biological target: Calmodulin-1 (Homo sapiens) (UniProt P0DP23); experiment: calcium-bound CALM1 binders on microarrays, profiling panel, artefact control for SMM control-protein annotation, biochemical, small-molecule microarray, Cy5-labelled CALM1, plus calcium (AID 1112); conditions: Cy5-CALM1 binding fluorescence, higher = more signal;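 further: score merges spot fluorescence with signal to noise from triplicate slides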
# [6] = small-molecule microarray binders of probe aWnt5a, primary screen, biochemical, biotinylated probe, 635/667 nm fluorescence (AID 1113); conditions: higher = more signal;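 further: score merges 667 nm fluorescence intensity with signal-to-noise per printed feature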
# [7] = small-molecule microarray binders of probe aShh, primary screen, biochemical, biotinylated probe, 635/667 nm fluorescence (AID 1114); conditions: higher = more signal;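 further: probe is biotin-labelled aShh protein from a stem cell growth factor screen; measures binding of labelled protein to compounds printed on the slide; score merges feature fluorescence at 667 nm with signal-to-noise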
# [8] = small-molecule microarray binders of probe aNog, primary screen, biochemical, biotinylated probe, 635/667 nm fluorescence (AID 1115); conditions: higher = more signal;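 further: probe is biotinylated aNog protein used at 0.15 µg/mL for 1 h at 4 C; z-score combines 667 nm fluorescence of each spot with its signal to noise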
# [9] = biological target: Torsin-1A-interacting protein 1 (Homo sapiens) (UniProt Q5JTV8); experiment: LAP1 binders from COS7 cell lysate, primary screen, small-molecule microarray, 635/667 nm fluorescence (AID 1116); conditions: COS7-hLAP1 lysate binding, 635 nm fluorescence, higher = more signal
# Chain of Torsin-1A-interacting protein 1 (Homo sapiens) (Q5JTV8 whole entry, looked up): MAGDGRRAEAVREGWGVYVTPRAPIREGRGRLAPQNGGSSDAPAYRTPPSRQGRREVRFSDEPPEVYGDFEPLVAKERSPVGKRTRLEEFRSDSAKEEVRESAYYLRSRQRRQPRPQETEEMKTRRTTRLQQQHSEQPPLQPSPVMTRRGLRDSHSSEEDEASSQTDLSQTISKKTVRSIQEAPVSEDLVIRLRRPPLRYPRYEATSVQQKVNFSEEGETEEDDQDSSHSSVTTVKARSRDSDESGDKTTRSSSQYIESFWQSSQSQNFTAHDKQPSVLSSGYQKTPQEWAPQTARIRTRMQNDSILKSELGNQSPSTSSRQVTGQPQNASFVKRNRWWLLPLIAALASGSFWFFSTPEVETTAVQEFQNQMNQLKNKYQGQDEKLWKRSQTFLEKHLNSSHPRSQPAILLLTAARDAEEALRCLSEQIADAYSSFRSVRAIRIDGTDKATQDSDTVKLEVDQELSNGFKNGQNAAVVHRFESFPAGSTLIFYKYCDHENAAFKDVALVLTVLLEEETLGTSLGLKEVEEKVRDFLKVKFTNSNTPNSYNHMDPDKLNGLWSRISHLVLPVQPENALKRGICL
# [10] = biological target: Alpha-bungarotoxin (Bungarus multicinctus) (UniProt P60615); experiment: alpha-bungarotoxin binders on microarray, profiling panel, artefact control for SMM control protein annotation, biochemical, small-molecule microarray, Alexa647 label, 635/667 nm fluorescence (AID 1117); conditions: alpha-BTX-A647 binding fluorescence, higher = more signal
# Chain of Alpha-bungarotoxin (Bungarus multicinctus) (P60615 whole entry, looked up): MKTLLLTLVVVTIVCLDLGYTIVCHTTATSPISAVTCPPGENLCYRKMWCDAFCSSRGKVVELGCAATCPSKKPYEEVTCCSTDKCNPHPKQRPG
SMILES,composite z-score [1],z-score [2],composite z-score [3],composite z-score [4],composite z-score [5],composite z-score [6],composite z-score [7],composite z-score [8],composite z-score [9],composite z-score [10]
CC(CCN1CCc2nc(-c3ccccc3)c(-c3ccccc3)cc2C1)=NO[C@H](C)c1cn([C@H](CO)Cc2ccccc2)nn1,-0.93,-2.3,0.332,0.0521,0.509,-0.0242,-0.16,-0.0309,0.34,1.2
CC=CC1=C(CO)[C@H](O)[C@H]2O[C@H]2[C@@H]1O,-0.342,0.382,1.06,-0.849,-1.1,-0.0236,-0.282,-0.244,-0.193,0.495
OC[C@H]1O[C@H](C#Cc2ccccc2)C=C[C@@H]1O,0.0191,-0.125,0.484,-0.12,-0.644,0.0251,0.0141,-0.0125,-0.0177,0.42
COc1ccc(O[C@H]2C=C[C@@H](c3ccccc3)O[C@@H]2COC(=O)NCc2cccc3ccccc23)cc1,0.125,-2.19,-0.0808,-0.413,-0.329,-0.104,0.23,-0.116,0.469,0.33
O=C(NN=C1C[C@@H](O)[C@@H](O)[C@@H]2[C@@H]3C(=O)N(Cc4ccc5c(c4)OCO5)C(=O)[C@@H]3CC[C@@H]12)OCc1ccccc1,-0.189,-1.39,0.0764,-0.114,-0.103,-0.176,0.227,-0.0498,0.739,0.26
CC(C)=NOC(C)CN1CCCc2nc(C)c(C)cc21 (stereo not given),1.17,0.302,0.75,-0.291,-0.869,-0.0718,0.214,-0.0809,-0.0182,0.32
COC(=O)CC=C[C@@H](C)[C@@H](C=NOC[C@@H](C)[C@H](OCc1ccccc1)C(C)C)OC,0.281,-0.759,0.364,-0.481,-0.79,-0.096,-0.19,-0.116,-0.062,0.215
CC(CCN1CCc2nc(-c3ccccc3)c(-c3ccccc3)cc2C1)=NOC(C)CN1CCCc2nc(C)c(C)cc21 (stereo not given),1.39,-3.08,0.848,0.637,-0.0431,0.0017,0.267,0.378,0.825,1.03
C[C@@H]1CC[C@H]2C(=O)OC(CN3C(=O)c4ccccc4C3=O)CN2[C@H]1c1ccc(Br)cc1 (stereo not given in full),0.901,0.302,0.113,1.53,0.772,-0.091,0.111,0.243,0.419,0.666
O=C1C[C@@H](O)[C@@H](O)[C@@H]2[C@@H]3C(=O)N(C4CCCCC4)C(=O)[C@@H]3CC[C@@H]12,0.242,-0.331,0.697,-0.0958,-0.397,-0.177,0.0898,-0.104,0.462,0.882
O=C1C=C[C@@H](O)[C@@H]2[C@@H]3C(=O)N(C4CCCCC4)C(=O)[C@@H]3CC[C@@H]12,0.502,-4.18,0.71,-0.0865,-0.713,-0.0459,-0.0793,-0.158,0.191,0.518
C#CCCCON=C1C[C@@H](O)[C@@H](O)[C@@H]2[C@@H]3C(=O)N(CC)C(=O)[C@@H]3CC[C@H]12,0.51,-0.0718,0.278,-0.0398,-0.304,-0.089,-0.307,-0.353,0.779,0.573
CC(CCC(=O)OC[C@H]1O[C@H](C#Cc2ccccc2)C=C[C@@H]1Oc1ccc(C)cc1)=NOC(C)CN1CCCCc2nc(C)c(C)cc21 (stereo not given in full),0.686,-1.17,-0.132,-0.19,0.571,-0.197,-0.0626,-0.257,-0.0043,1.53
CCCNC(=O)OC[C@H]1O[C@H](CCON=C2C[C@@H](O)[C@@H](O)[C@@H]3[C@@H]4C(=O)N(CC)C(=O)[C@@H]4CC[C@@H]23)C=C[C@@H]1Oc1ccc(OC)cc1,0.938,-1.33,0.928,0.0716,-0.795,-0.141,0.531,0.084,-0.0137,0.512
COc1ccc(COC(=O)NN=C2C[C@@H](O)[C@@H](O)[C@@H]3[C@@H]4C(=O)N(Cc5ccccc5)C(=O)[C@@H]4CC[C@@H]23)cc1,0.183,0.605,0.379,-0.234,-0.515,-0.128,0.0278,-0.216,0.0762,-0.125
CC(C)CON=C1C[C@@H](O)[C@@H](O)[C@@H]2[C@@H]3C(=O)N([C@@H](C)c4ccccc4)C(=O)[C@@H]3CC[C@@H]12,-0.0319,-0.265,0.236,-0.231,-0.282,-0.124,-0.289,-0.222,0.179,0.0887
